Source: PubChem BioAssay AID1159580 (chemical genetic matrix, 2015)
“And” between values parts separate entries of the source, which are not always exact repeats. Identical values can stand only once. The whole screen tested about 5,500 compounds, of which about 2,000 (36%) were called active. About 18% were inconclusive and are not listed. Cut-off read from the data, not from the text of the source: active = normalized growth mostly below about 0.91 (no sharp cut-off); inconclusive = no clear call, values can overlap the other calls; inactive = mostly above about 0.92. Some of the results follow.

Experiment: chemical genetic growth profiling, strain panel (AID 1159580);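 note: tested at 20 µM; growth read once vehicle control cultures reached saturation at 30 °C; 1 = growth at the plate median or of vehicle wells; lower values mean less growth of the strain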
Details: S. cerevisiae deletion strains, growth OD

Measured: normalized growth

O=C(O)c1cc(=O)c2ccccc2[nH]1
inactive: locus YAL013W, strain DEP1, hits give low values 0.991 and 1.01 | locus YAL021C, strain ccr4, hits give low values 0.96 | locus YAL026C, strain drs2, hits give low values 0.986 | locus YAL030W, strain snc1, hits give low values 0.987 | locus YAL040C, strain CLN3, hits give low values 0.998 | locus YBL061C, strain skt5, hits give low values 0.972 | locus YBR009C, strain hhf1, hits give low values 0.979 | locus YBR021W, strain FUR4, hits give low values 1.02 | locus YBR023C, strain chs3, hits give low values 0.98 | locus YBR171W, strain sec66, hits give low values 0.975 | locus YBR229C, strain ROT2, hits give low values 0.96 | locus YBR231C, strain swc5, hits give low values 0.998 | locus YBR279W, strain paf1, hits give low values 0.992 | locus YCL011C, strain gbp2, hits give low values 0.986 | locus YCL016C, strain dcc1, hits give low values 0.981 | locus YCL029C, strain bik1, hits give low values 0.989 | locus YCL061C, strain MRC1 (second series), hits give low values 0.992 | locus YCL061C, strain MRC1, hits give low values 0.983 | locus YCL069W, strain vba3, hits give low values 0.993 | locus YCR088W, strain abp1, hits give low values 0.987 | locus YDL005C, strain med2, hits give low values 0.975 | locus YDL035C, strain GPR1, hits give low values 0.998 | locus YDL040C, strain nat1, hits give low values 0.988 | locus YDL074C, strain BRE1, hits give low values 0.986 | locus YDL101C, strain DUN1, hits give low values 0.964 | locus YDL134C, strain PPH21, hits give low values 0.972 | locus YDL185W, strain tfp1, hits give low values 0.979 | locus YDL192W, strain arf1, hits give low values 0.991 | locus YDR001C, strain nth1, hits give low values 0.991 | locus YDR069C, strain doa4, hits give low values 0.97 | locus YDR101C, strain arx1, hits give low values 0.993 | locus YDR137W, strain rgp1, hits give low values 1.02 | locus YDR150W, strain NUM1, hits give low values 0.975 and 1.01 | locus YDR159W, strain sac3, hits give low values 0.962 | locus YDR162C, strain NBP2, hits give low values 0.99 | locus YDR195W, strain ref2 0.968 | locus YDR297W, strain sur2, hits give low values 0.985 | locus YDR318W, strain mcm21, hits give low values 0.99 | locus YDR334W, strain swr1, hits give low values 0.984 | locus YDR335W, strain msn5, hits give low values 0.99 | locus YDR363W, strain ESC2, hits give low values 0.981 | locus YDR388W, hits give low values 0.997 | locus YDR392W, strain spt3, hits give low values 0.963 | locus YDR502C, strain sam2, hits give low values 0.995 | locus YEL003W, strain gim4, hits give low values 0.988 | locus YEL037C, strain rad23, hits give low values 0.99 | locus YEL061C, strain CIN8 (second series), hits give low values 0.993 | locus YEL061C, strain CIN8, hits give low values 0.992 | locus YER002W, strain NOP16, hits give low values 0.98 | locus YER015W, strain faa2, hits give low values 0.984 | locus YER016W, strain bim1, hits give low values 0.987 | locus YER110C, hits give low values 0.978 | locus YER111C, strain swi4, hits give low values 0.983 | locus YER155C, strain BEM2 (second series), hits give low values 0.981 | locus YER155C, strain BEM2, hits give low values 0.997 | locus YER167W, strain BCK2, hits give low values 1 | locus YFR010W, strain ubp6, hits give low values 0.977 | locus YGL078C, strain dbp3, hits give low values 0.987 | locus YGL086W, strain mad1, hits give low values 0.998 | locus YGL167C, strain pmr1, hits give low values 0.973 | locus YGL173C, strain kem1, hits give low values 0.986 | locus YGL227W, strain vid30, hits give low values 0.984 | locus YGL240W, strain doc1, hits give low values 0.987 | locus YGL248W, strain PDE1, hits give low values 0.977 | locus YGL253W, strain hxk2, hits give low values 0.988 | locus YGR078C, strain PAC10, hits give low values 0.999 and 0.983 | locus YGR135W, strain pre9, hits give low values 0.988 | locus YGR229C, strain SMI1, hits give low values 1 | locus YGR252W, strain gcn5, hits give low values 0.992 | locus YHR013C, strain ard1, hits give low values 0.958 | locus YHR027C, strain rpn1, hits give low values 1 | locus YHR030C, strain SLT2, hits give low values 0.991 and 0.972 | locus YHR079C, strain IRE1 (second series), hits give low values 0.989 | locus YHR079C, strain IRE1, hits give low values 0.985 | locus YHR094C, strain hxt1, hits give low values 0.996 | locus YHR129C, strain ARP1, hits give low values 0.995 | locus YHR142W, strain chs7, hits give low values 0.99 | locus YHR200W, strain rpn10, hits give low values 0.987 | locus YIL066C, strain RNR3, hits give low values 0.973 | locus YIL073C, strain SPO22, hits give low values 0.95 | locus YIL125W, strain kgd1, hits give low values 0.987 | locus YIR030C, strain dcg1, hits give low values 0.983 | locus YJL092W, strain hpr5, hits give low values 0.987 | locus YJL095W, strain BCK1 (second series), hits give low values 0.973 | locus YJL095W, strain BCK1, hits give low values 1.04 and 0.987 | locus YJL115W, strain asf1, hits give low values 0.992 | locus YJL129C, strain trk1, hits give low values 0.973 | locus YJL134W, strain LCB3, hits give low values 0.982 | locus YJL154C, strain vps35, hits give low values 0.98 | locus YJL164C, strain tpk1, hits give low values 1.01 | locus YJL166W, strain qcr8, hits give low values 0.998 | locus YJL168C, strain set2, hits give low values 0.996 | locus YJL187C, strain SWE1 (second series), hits give low values 0.967 | locus YJL187C, strain SWE1, hits give low values 0.987 | locus YJR043C, strain POL32, hits give low values 1 | locus YJR066W, strain TOR1, hits give low values 0.88
